“And” between values parts separate entries of the source, which are not always exact repeats. Identical values can stand only once. In all, about 5,500 compounds went through this assay and about 2,000 (36%) were called active. Not shown: some 18% with an inconclusive outcome. Rule as the data show it: active = normalized growth mostly below about 0.91 (no sharp cut-off); inconclusive = no clear call, values can overlap the other calls; inactive = mostly above about 0.92. Some of the results follow.
Test: chemical genetic growth profiling, strain panel (AID 1159580);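 also: tested at 20 µM; growth read once vehicle control cultures reached saturation at 30 °C; 1 = growth at the plate median or of vehicle wells; lower values mean less growth of the strain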
Conditions: S. cerevisiae deletion strains, growth OD

Measured: normalized growth

O=C(O)CCC1NCC2CC1CN1CCCCC21 (configuration not stated)
inactive: locus YAL013W, strain DEP1, stronger effect = lower value 1 | locus YAL021C, strain ccr4, stronger effect = lower value 0.97 | locus YAL026C, strain drs2, stronger effect = lower value 0.974 | locus YAL030W, strain snc1, stronger effect = lower value 0.969 | locus YBL061C, strain skt5, stronger effect = lower value 0.975 | locus YBR009C, strain hhf1, stronger effect = lower value 0.989 | locus YBR021W, strain FUR4, stronger effect = lower value 1.01 | locus YBR023C, strain chs3, stronger effect = lower value 0.983 | locus YBR171W, strain sec66, stronger effect = lower value 0.999 | locus YBR229C, strain ROT2, stronger effect = lower value 1.01 | locus YBR231C, strain swc5, stronger effect = lower value 0.986 | locus YBR279W, strain paf1, stronger effect = lower value 0.977 | locus YCL011C, strain gbp2, stronger effect = lower value 0.975 | locus YCL016C, strain dcc1, stronger effect = lower value 0.98 | locus YCL029C, strain bik1, stronger effect = lower value 0.997 | locus YCL061C, strain MRC1, stronger effect = lower value 0.989 | locus YCL069W, strain vba3, stronger effect = lower value 0.985 | locus YCR088W, strain abp1, stronger effect = lower value 0.982 | locus YDL005C, strain med2, stronger effect = lower value 0.969 | locus YDL035C, strain GPR1, stronger effect = lower value 1.02 | locus YDL040C, strain nat1, stronger effect = lower value 0.982 | locus YDL074C, strain BRE1, stronger effect = lower value 0.999 | locus YDL101C, strain DUN1, stronger effect = lower value 1 | locus YDL134C, strain PPH21, stronger effect = lower value 1 | locus YDL185W, strain tfp1, stronger effect = lower value 0.997 | locus YDL192W, strain arf1, stronger effect = lower value 0.998 | locus YDR001C, strain nth1, stronger effect = lower value 0.967 | locus YDR069C, strain doa4, stronger effect = lower value 0.987 | locus YDR101C, strain arx1, stronger effect = lower value 0.999 | locus YDR137W, strain rgp1, stronger effect = lower value 0.975 | locus YDR150W, strain NUM1, stronger effect = lower value 0.998 | locus YDR159W, strain sac3, stronger effect = lower value 0.978 | locus YDR162C, strain NBP2, stronger effect = lower value 1 | locus YDR195W, strain ref2 0.975 | locus YDR297W, strain sur2, stronger effect = lower value 0.974 | locus YDR318W, strain mcm21, stronger effect = lower value 1.02 | locus YDR334W, strain swr1, stronger effect = lower value 0.931 | locus YDR335W, strain msn5, stronger effect = lower value 0.969 | locus YDR388W, stronger effect = lower value 0.994 | locus YDR392W, strain spt3, stronger effect = lower value 0.914 | locus YDR502C, strain sam2, stronger effect = lower value 0.988 | locus YEL003W, strain gim4, stronger effect = lower value 0.967 | locus YEL037C, strain rad23, stronger effect = lower value 0.999 | locus YEL061C, strain CIN8 (second series), stronger effect = lower value 0.97 | locus YEL061C, strain CIN8, stronger effect = lower value 1.02 | locus YER015W, strain faa2, stronger effect = lower value 0.966 | locus YER016W, strain bim1, stronger effect = lower value 0.973 | locus YER110C, stronger effect = lower value 0.999 | locus YER111C, strain swi4, stronger effect = lower value 0.98 | locus YER155C, strain BEM2 (second series), stronger effect = lower value 0.999 | locus YER155C, strain BEM2, stronger effect = lower value 1 | locus YER167W, strain BCK2, stronger effect = lower value 1 | locus YFR010W, strain ubp6, stronger effect = lower value 0.974 | locus YGL078C, strain dbp3, stronger effect = lower value 0.982 | locus YGL086W, strain mad1, stronger effect = lower value 1.02 | locus YGL167C, strain pmr1, stronger effect = lower value 0.965 | locus YGL173C, strain kem1, stronger effect = lower value 0.963 | locus YGL227W, strain vid30, stronger effect = lower value 0.986 | locus YGL240W, strain doc1, stronger effect = lower value 0.985 | locus YGL248W, strain PDE1, stronger effect = lower value 1 | locus YGL253W, strain hxk2, stronger effect = lower value 0.978 | locus YGR078C, strain PAC10, stronger effect = lower value 1 | locus YGR135W, strain pre9, stronger effect = lower value 0.98 | locus YGR229C, strain SMI1, stronger effect = lower value 0.983 | locus YGR252W, strain gcn5, stronger effect = lower value 1.06 | locus YHR013C, strain ard1, stronger effect = lower value 0.95 | locus YHR027C, strain rpn1, stronger effect = lower value 0.953 | locus YHR030C, strain SLT2, stronger effect = lower value 1.01 and 1.03 | locus YHR079C, strain IRE1 (second series), stronger effect = lower value 1 | locus YHR079C, strain IRE1, stronger effect = lower value 1.01 | locus YHR094C, strain hxt1, stronger effect = lower value 0.999 | locus YHR129C, strain ARP1, stronger effect = lower value 1.01 | locus YHR142W, strain chs7, stronger effect = lower value 0.938 | locus YHR200W, strain rpn10, stronger effect = lower value 1 | locus YIL066C, strain RNR3, stronger effect = lower value 1.02 | locus YIL073C, strain SPO22, stronger effect = lower value 1.03 | locus YIL125W, strain kgd1, stronger effect = lower value 0.993 | locus YIR030C, strain dcg1, stronger effect = lower value 0.986 | locus YJL092W, strain hpr5, stronger effect = lower value 0.979 | locus YJL095W, strain BCK1 (second series), stronger effect = lower value 0.976 | locus YJL095W, strain BCK1, stronger effect = lower value 1 | locus YJL115W, strain asf1, stronger effect = lower value 0.958 | locus YJL129C, strain trk1, stronger effect = lower value 0.952 | locus YJL134W, strain LCB3, stronger effect = lower value 0.999 | locus YJL154C, strain vps35, stronger effect = lower value 0.967 | locus YJL164C, strain tpk1, stronger effect = lower value 0.976 | locus YJL166W, strain qcr8, stronger effect = lower value 0.975 | locus YJL168C, strain set2, stronger effect = lower value 0.995 | locus YJL187C, strain SWE1 (second series), stronger effect = lower value 1.01 | locus YJL187C, strain SWE1, stronger effect = lower value 0.974 | locus YJR043C, strain POL32, stronger effect = lower value 1.03 | locus YJR066W, strain TOR1, stronger effect = lower value 0.98

— PubChem BioAssay AID1159580 (chemical genetic matrix, 2015)
